Compounds with a hit are over-represented: about 1.6% of the library has one in this group of screens.
KCNQ2 enhance = KCNQ2 (rat) channel potentiation. CHO-K1 KCNQ2, FluxOR thallium flux fluorescence; active compounds read high. B-score at 10 µM. actives 0.54% (n = 310,000). AID 2239;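 active means fluorescence ratio B-score at least 3 SD of library B-scores, with initial fluorescence B-score within 3 of them, cut at about 5.3 in these data; same plate scores as AID 2156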;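 further: B-score of peak minus minimum over baseline fluorescence ratio after K+ and Tl+ stimulus; positive B-score means potentiation of KCNQ2 with more thallium influx and brighter signal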
Target sequence (O88943 whole entry, looked up): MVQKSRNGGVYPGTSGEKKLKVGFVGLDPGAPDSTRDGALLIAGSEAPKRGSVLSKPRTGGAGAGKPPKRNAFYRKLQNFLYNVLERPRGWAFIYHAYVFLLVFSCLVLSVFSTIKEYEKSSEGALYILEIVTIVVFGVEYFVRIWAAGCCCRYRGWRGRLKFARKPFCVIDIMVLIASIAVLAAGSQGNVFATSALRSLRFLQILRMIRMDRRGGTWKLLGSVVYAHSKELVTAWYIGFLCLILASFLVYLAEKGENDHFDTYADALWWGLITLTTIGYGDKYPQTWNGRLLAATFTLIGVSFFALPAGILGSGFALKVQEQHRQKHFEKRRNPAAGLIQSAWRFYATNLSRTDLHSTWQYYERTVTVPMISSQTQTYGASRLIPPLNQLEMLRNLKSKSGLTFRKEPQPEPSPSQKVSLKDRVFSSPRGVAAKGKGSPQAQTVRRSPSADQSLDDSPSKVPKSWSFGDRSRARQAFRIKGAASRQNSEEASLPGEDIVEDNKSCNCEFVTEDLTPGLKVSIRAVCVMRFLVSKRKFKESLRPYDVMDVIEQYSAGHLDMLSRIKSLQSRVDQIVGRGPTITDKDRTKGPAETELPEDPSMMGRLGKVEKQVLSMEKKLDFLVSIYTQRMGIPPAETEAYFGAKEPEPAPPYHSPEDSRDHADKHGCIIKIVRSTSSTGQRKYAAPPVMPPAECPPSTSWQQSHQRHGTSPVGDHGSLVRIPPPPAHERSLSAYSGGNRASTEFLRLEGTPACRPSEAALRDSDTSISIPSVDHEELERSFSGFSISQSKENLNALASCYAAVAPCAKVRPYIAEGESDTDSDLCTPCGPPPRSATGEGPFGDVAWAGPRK
KCNQ2 inh = inhibitors of rat KCNQ2 potassium channel. O88943. CHO-K1 KCNQ2, FluxOR thallium flux, 20 min; active compounds read low. B-score at 10 µM. actives 1.1% (n = 310,000). AID 2156;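 active means fluorescence ratio B-score at most minus 3 library SDs, with starting brightness B-score within 2 library SDs, cut at about -5.5 in these data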
* marks the source's active call; other numbers are inactive results; i = inactive; x = no result shown.

SMILES | KCNQ2 enhance | KCNQ2 inh
CCOC(=O)CSc1nc(CC)nc2ccccc12 | 1.2 | i
O=C(c1ccc(Cl)cc1)c1oc2ccccc2c1CS(=O)c1ccccc1 (centres undefined) | -5.7 | -5.7*
CN1CCc2c(n(CC(O)CN(CCO)CCO)c3ccccc23)C1=O (centres undefined) | 0.46 | i
COc1ccc(CN(C)C(=O)c2ccc(COc3ccccc3)cc2)c(OC)c1 | x | i
Oc1c(CN2CCOCC2)cc(-c2ccccc2)cc1CN1CCOCC1 | x | i
O=C(COC(=O)CCc1ccccc1)NC(c1ccccc1)c1ccccc1 | x | i
CCn1c(SCC(=O)NC(=O)NCc2ccco2)nc2sc(C)c(C)c2c1=O | 6* | i
CCOC(=O)Cc1csc(NC(=S)NC(=O)c2ccccc2Br)n1 | 9.6* | i
O=C(Nc1ccnn1C1CCN(C2CCOCC2)CC1)c1cccc(F)c1 | x | i
Cc1ncc([N+](=O)[O-])n1Cc1cccc(F)c1 | 1.4 | i
COCCn1c(-c2cc(OC)c(OC)c(OC)c2)nc2oc3ccccc3c(=O)c2c1=O | 0.96 | i
Nc1nnnn1CC(=O)N/N=C/c1ccccn1 | x | i
COc1ccc(NC(=O)C(=O)NCC2CCCN2S(=O)(=O)c2cccs2)cc1 (centres undefined) | x | i
O=C(/C=C/c1ccc(-c2ccccc2[N+](=O)[O-])o1)c1ccc(Br)cc1 | -7.2 | -7.2*
Cc1nn(C)cc1C(=O)Nc1cc(Oc2ccc(Cl)cc2)cc([N+](=O)[O-])c1 | x | i
CCOC(=O)c1cnc(-n2nc(C)cc2C)nc1NC | 0.03 | i
Cc1cc(NC(=O)CSCC(=O)OC(C)C(=O)N(C)Cc2ccccc2)no1 (centres undefined) | 1.3 | i
CC(C)(C)C(=O)NC(=S)NNC(=O)c1sc2ccccc2c1Cl | 12 | i
Cc1ccc(NC(=O)[C@H](Cc2c[nH]c3ccccc23)NC(=O)[C@@H]2Cc3ccccc3CN2)c(C)c1 | -6.7 | -6.7*
O=S(=O)(c1ccc(Oc2ccc(Cl)cc2)c(S(=O)(=O)N2CCCCC2)c1)N1CCCCC1 | -7.2 | -7.2*
Cc1ccc(NC(=O)c2cc(-c3ccccc3)nn2-c2ccccc2)c(Br)c1 | x | i
CCCCNC(=O)Cn1c2c(c(-c3ccccc3Cl)cc1=O)CCC2 | 0.07 | i
O=C(/C=C/c1cn(CC(O)CN2CCCCC2)c2ccccc12)c1ccccc1 (centres undefined) | -5.7 | -5.7*
O=c1cc(CN2CCN(C/C=C/c3ccccc3)CC2)c2cc(O)c(-c3ccccc3)cc2o1 | 0.92 | i
C/C(=N\NC(=O)c1nnn(-c2nonc2N)c1CN1CCC(C)CC1)c1cccc(Br)c1 | -5.7 | -5.7*
SMILES | KCNQ2 enhance | KCNQ2 inh
Cc1ccc2nc(NC(=O)c3ccco3)sc2c1 | 0.98 | i
CCOC(=O)C1CCN(S(=O)(=O)c2c[nH]c(=O)[nH]c2=O)CC1 | x | i
CC(C)N(C(=O)CSc1nc(Cc2ccccc2)nc2ccccc12)C(C)C | -6.3 | -6.3*
O=C(NC(=S)NNC(=O)c1cccs1)c1ccccc1 | x | i
CC(C)C(=O)Nc1ccc2nn(-c3ccccc3)nc2c1 | 0.63 | i
Cc1cc(C)c(NC(=O)Nc2ccccc2)c(Cl)c1 | 5.3* | i
CCn1nc(C(=O)OC(C(=O)c2c[nH]c3ccccc23)c2ccccc2)c2ccccc2c1=O (centres undefined) | -8 | -8*
CC(C)CCN(C(=S)Nc1cccc(C(F)(F)F)c1)C(C)c1ccccn1 (centres undefined) | -6.1 | -6.1*
O=C(Cc1ccccc1)NCCSCc1ccc(Cl)cc1 | 1.4 | i
COc1cc(/C=C/C(=O)OCC(=O)Nc2oc(C)c3c(C)n[nH]c(=O)c23)ccc1OC(F)F | x | i
CCOc1cccc(/C=C(\C#N)C(=O)NC2CC2)c1 | x | i
C=CCc1cc(Cl)ccc1OCCCNC(C)C | 0.39 | i
COc1ccc(NC(=O)C2CC(=O)N(c3ccccc3Cl)C2)c(OC)c1 (centres undefined) | 0.65 | i
COC(=O)[C@@]12CCCCN1[C@H](c1ccc(-c3ccc(C(C)=O)cc3)c(OC)c1)[C@@H]1C(=O)N(C)C(=O)[C@@H]12 | x | i
O=C(Nc1cccnc1)C(Cc1ccccc1)n1cccc1 (centres undefined) | 0.5 | i
C=CCn1c(SCc2c(C)noc2C)nc2cc(C(=O)O)ccc2c1=O | 0.07 | i
Cc1ccc(NCc2nc(SCC(=O)Nc3ccccc3)n[nH]2)cc1 | x | i
O=C(NCc1ccc2c(c1)OCO2)NC12CC3CC(CC(C3)C1)C2 | 25* | i
CCc1nc(SCC(=O)Nc2cc(OC)ccc2OC)c2c(C)c(C)sc2n1 | x | i
CC(=O)/C(C#N)=C1\NC(=O)C(Cc2ccc(F)cc2)S1 (centres undefined) | 0.65 | i
COc1ccc(NC(=O)[C@H](C)NC(=O)C2CCN(S(=O)(=O)c3ccc(OC)cc3)CC2)cc1 | x | i
COc1ccc(/C=C/C(=O)N(CC(C)C)CC(C)C)cc1Br | -5.9 | -5.9*
C#CCOCCOCCOCCNc1nc(N2CCN(C(=O)[C@H](CCCCN)n3cc([C@@H](N)CO)nn3)CC2)nc(N2CCN(C(=O)[C@H](Cc3cc4ccccc4[nH]3)n3cc([C@@H](N)CC(C)C)nn3)CC2)n1 | 1 | i
CCOC(=O)c1c(C)n(-c2ccc(C)cc2)c2ccc(OCC(O)CNCC3CCCO3)cc12 (centres undefined) | -6.3 | -6.3*
COc1ccc(-c2noc(-c3ccccc3-c3ccccc3)n2)cc1 | -6.6 | -6.6*
SMILES | KCNQ2 enhance | KCNQ2 inh
COc1ccccc1C(=O)Nc1ccccc1N1CCOCC1 | x | i
CC(C)CC(NS(=O)(=O)OCC(Cl)(Cl)Cl)c1ccccc1 (centres undefined) | x | i
O=[N+]([O-])c1cc(Cl)ccc1N1CCN(c2cccc(C(F)(F)F)c2)CC1 | -6.2 | -6.2*
COc1ccc(-n2cccc2/C=C/[N+](=O)[O-])cc1 | -6.5 | -6.5*
COc1ccc(C2=NN(C(=O)CSc3nc(=O)n4cccc(C)c4n3)C(c3ccc(C)cc3)C2)cc1 (centres undefined) | -7.4 | -7.4*
O=C(N/C(=C\c1ccccc1)C(=O)N1CCCCC1)c1ccco1 | 0.11 | i
Cc1ccc(F)cc1CNC(=O)C1CCC(=O)N(CCCN2CCCC2=O)C1 (centres undefined) | 0.46 | i
COC(=O)CCC(=O)Nc1cccc2ccccc12 | 0.28 | i
Oc1oc(-c2ccccc2)nc1/C=N/c1nccs1 | 1.8 | i
CCOC(=O)C1CCN(CCC(=O)Nc2ccc(C)c(C)c2)CC1 | 0.22 | i
CCOc1ccc(C(=O)Nc2cccc(C(=O)O)c2)cc1Cl | 1.1 | i
CC(C)Cc1ccc(CN2CCCC(NC(=O)c3nn(C)c(=O)c4ccccc34)C2)cc1 (centres undefined) | -7.8 | -7.8*
CCOc1ccccc1N(C(=O)c1ccccc1Cl)C1=NC(C)(C)CS1 | x | i
CCCN1CCN(C(=O)c2oc3ccccc3c2NC(=O)COc2ccc(OC)cc2)CC1 | x | i
O=C(Nc1ccccn1)c1cc(-c2cccc(Cl)c2)nc2ccccc12 | -5.6 | -5.6*
Cc1cc(C)n(/N=C/c2ccccc2O)c(=O)c1 | x | i
Cc1cccc(C)c1OCc1nc2ccccc2[nH]1 | -5.7 | -5.7*
COc1ccc(C)cc1NC(=O)C(Sc1nnc(-c2ccncc2)n1-c1ccc(Cl)cc1)c1ccccc1 (centres undefined) | -7.9 | -7.9*
